# Laboratory results as given in the supplement of paper PMC8728848.
# Shown is part of a subset that was picked to be rich in the strongest signals.
# B1: ECA (Erythrina cristagalli), P83410 (protein)
# chain: VETISFSFSEFEPGNDNLTLQGAALITQSGVLQLTKINQNGMPAWDSTGRTLYTKPVHMWDSTTGTVASFETRFSFSIEQPYTRPLPADGLVFFMGPTKSKPAQGYGYLGVFNNSKQDNSYQTLAVEFDTFSNPWDPPQVPHIGIDVNSIRSIKTQPFQLDNGQVANVVIKYDAPSKILHVVLVYPSSGAIYTIAEIVDVKQVLPDWVDVGLSGATGAQRDAAETHDVYSWSFQASLPE
# Legend:
# Assay in all cases: glycan array binding signal (z-score within array); higher = stronger binding
# Settings in all cases: glycan notation: IUPAC condensed, linker removed
# [1] = target: Fuc(a1-2)Gal(b1-3)GalNAc(b1-3)Gal(a1-4)Gal(b1-4)Glc
# How it was run: (§1)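 Glycan array data came from 3228 arrays in the Consortium for Functional Glycomics database, and only arrays with an available protein sequence were kept. Glycan names were put into IUPAC-condensed notation, and columns mapping to the same glycan were averaged. The binding signal is a within-array Z-score, averaged across arrays of one protein sequence run at different concentrations or buffers and across linkers. A negative Z-score can be read as non-binding.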
# [2] = target: Fuc(a1-2)Gal(b1-3)[Fuc(a1-4)]GlcNAc(b1-3)[Gal(b1-4)GlcNAc(b1-6)]Gal(b1-4)Glc
# How it was run: as §1
# [3] = target: Fuc(a1-2)Gal(b1-4)[Fuc(a1-3)]GlcNAc(b1-3)GalNAc
# How it was run: as §1
# [4] = target: Fuc(a1-2)Gal6S(b1-4)Glc6S
# How it was run: as §1
# [5] = target: Fuc(a1-2)[Gal(a1-3)]Gal(b1-4)GlcNAc(b1-2)Man
# How it was run: as §1
# [6] = target: Fuc(a1-2)[Gal(a1-3)]Gal(b1-4)GlcNAc(b1-6)GalNAc
# How it was run: as §1
# [7] = target: Fuc(a1-2)[Gal(a1-3)]Gal(b1-4)[Fuc(a1-3)]GlcNAc(b1-3)GalNAc
# How it was run: as §1
# [8] = target: Fuc(a1-3)[GalNAc(b1-4)]GlcNAc
# How it was run: as §1
# [9] = target: Gal(a1-3)Gal(b1-4)GlcNAc(b1-2)Man
# How it was run: as §1
# [10] = target: Gal(a1-3)Gal(b1-4)[Fuc(a1-3)]GlcNAc(b1-2)Man(a1-3)[Gal(a1-3)Gal(b1-4)[Fuc(a1-3)]GlcNAc(b1-2)Man(a1-6)]Man(b1-4)GlcNAc(b1-4)GlcNAc
# How it was run: as §1
# [11] = target: Gal(b1-3)GlcNAc(a1-6)Gal(b1-4)GlcNAc
# How it was run: as §1
# [12] = target: Gal(b1-3)GlcNAc(b1-6)GalNAc
# How it was run: as §1
# [13] = target: Gal(b1-3)[Fuc(a1-4)]GlcNAc
# How it was run: as §1
# [14] = target: Gal(b1-4)GlcNAc(b1-3)Gal(b1-4)GlcNAc(b1-2)Man(a1-3)[Gal(b1-4)GlcNAc(b1-3)Gal(b1-4)GlcNAc(b1-2)Man(a1-6)]Man(b1-4)GlcNAc(b1-4)GlcNAc
# How it was run: as §1
# [15] = target: Gal(b1-4)GlcNAc(b1-3)Gal(b1-4)GlcNAc(b1-2)[Gal(b1-4)GlcNAc(b1-3)Gal(b1-4)GlcNAc(b1-6)]Man(a1-6)[Gal(b1-4)GlcNAc(b1-3)Gal(b1-4)GlcNAc(b1-2)Man(a1-3)]Man(b1-4)GlcNAc(b1-4)[Fuc(a1-6)]GlcNAc
# How it was run: as §1
# [16] = target: Gal(b1-4)GlcNAc(b1-3)Gal(b1-4)GlcNAc(b1-3)Gal(b1-4)GlcNAc(b1-2)Man(a1-3)[Gal(b1-4)GlcNAc(b1-3)Gal(b1-4)GlcNAc(b1-3)Gal(b1-4)GlcNAc(b1-2)Man(a1-6)]Man(b1-4)GlcNAc(b1-4)GlcNAc
# How it was run: as §1
# [17] = target: Gal(b1-4)GlcNAc(b1-3)Gal(b1-4)GlcNAc(b1-3)Gal(b1-4)GlcNAc(b1-2)[Gal(b1-4)GlcNAc(b1-3)Gal(b1-4)GlcNAc(b1-3)Gal(b1-4)GlcNAc(b1-6)]Man(a1-6)[Gal(b1-4)GlcNAc(b1-3)Gal(b1-4)GlcNAc(b1-3)Gal(b1-4)GlcNAc(b1-2)Man(a1-3)]Man(b1-4)GlcNAc(b1-4)[Fuc(a1-6)]GlcNAc
# How it was run: as §1
# [18] = target: Gal(b1-4)GlcNAc(b1-3)Gal(b1-4)GlcNAc(b1-3)[Gal(b1-4)GlcNAc(b1-3)Gal(b1-4)GlcNAc(b1-6)]GalNAc
# How it was run: as §1
# [19] = target: Gal(b1-4)GlcNAc(b1-3)Gal(b1-4)GlcNAc(b1-6)[Gal(b1-3)]GalNAc
# How it was run: as §1
# [20] = target: Gal(b1-4)GlcNAc(b1-3)[Gal(b1-4)GlcNAc(b1-6)]GalNAc
# How it was run: as §1
# [21] = target: Gal(b1-4)GlcNAc(b1-6)Gal(b1-4)GlcNAc(b1-6)GalNAc
# How it was run: as §1
# GalNAc(a1-3)GalNAc = target: GalNAc(a1-3)GalNAc
# How it was run: as §1
# GalNAc(b1-3)Gal = target: GalNAc(b1-3)Gal
# How it was run: as §1
# GalNAc3S(b1-4)GlcNAc3S = target: GalNAc3S(b1-4)GlcNAc3S
# How it was run: as §1
# Glc(a1-4)Glc = target: Glc(a1-4)Glc
# How it was run: as §1
# [22] = target: GlcNAc(b1-3)Gal(b1-4)GlcNAc(b1-3)Gal(b1-4)GlcNAc(b1-2)Man(a1-3)[GlcNAc(b1-3)Gal(b1-4)GlcNAc(b1-3)Gal(b1-4)GlcNAc(b1-2)Man(a1-6)]Man(b1-4)GlcNAc(b1-4)GlcNAc
# How it was run: as §1
# [23] = target: GlcNAc(b1-3)Gal(b1-4)GlcNAc(b1-3)Gal(b1-4)GlcNAc(b1-2)[GlcNAc(b1-3)Gal(b1-4)GlcNAc(b1-3)Gal(b1-4)GlcNAc(b1-6)]Man(a1-6)[GlcNAc(b1-3)Gal(b1-4)GlcNAc(b1-3)Gal(b1-4)GlcNAc(b1-2)Man(a1-3)]Man(b1-4)GlcNAc(b1-4)[Fuc(a1-6)]GlcNAc
# How it was run: as §1
# [24] = target: GlcNAc(b1-3)Gal(b1-4)GlcNAc(b1-3)Gal(b1-4)GlcNAc(b1-3)Gal(b1-4)GlcNAc(b1-3)Gal(b1-4)GlcNAc(b1-2)Man(a1-3)[GlcNAc(b1-3)Gal(b1-4)GlcNAc(b1-3)Gal(b1-4)GlcNAc(b1-3)Gal(b1-4)GlcNAc(b1-3)Gal(b1-4)GlcNAc(b1-2)Man(a1-6)]Man(b1-4)GlcNAc(b1-4)[Fuc(a1-6)]GlcNAc
# How it was run: as §1
# [25] = target: GlcNAc(b1-3)Gal(b1-4)GlcNAc(b1-6)[Gal(b1-3)]GalNAc
# How it was run: as §1
# GlcNAc(b1-3)GalNAc = target: GlcNAc(b1-3)GalNAc
# How it was run: as §1
binder,measurement,setting,value
B1,glycan array binding signal (z-score),[1],-0.125
same,glycan array binding signal (z-score),[2],-0.309
same,glycan array binding signal (z-score),[3],0.542
same,glycan array binding signal (z-score),[4],-0.123
same,glycan array binding signal (z-score),[5],-0.485
same,glycan array binding signal (z-score),[6],-0.455
same,glycan array binding signal (z-score),[7],-0.399
same,glycan array binding signal (z-score),[8],-0.226
same,glycan array binding signal (z-score),[9],-0.517
same,glycan array binding signal (z-score),[10],10.5
same,glycan array binding signal (z-score),[11],-0.325
same,glycan array binding signal (z-score),[12],-0.491
same,glycan array binding signal (z-score),[13],-0.234
same,glycan array binding signal (z-score),[14],3.88
same,glycan array binding signal (z-score),[15],0.699
same,glycan array binding signal (z-score),[16],4.58
same,glycan array binding signal (z-score),[17],1.81
same,glycan array binding signal (z-score),[18],4.2
same,glycan array binding signal (z-score),[19],4.88
same,glycan array binding signal (z-score),[20],5.59
same,glycan array binding signal (z-score),[21],5.39
same,glycan array binding signal (z-score),GalNAc(a1-3)GalNAc,-0.186
same,glycan array binding signal (z-score),GalNAc(b1-3)Gal,-0.272
same,glycan array binding signal (z-score),GalNAc3S(b1-4)GlcNAc3S,-0.509
same,glycan array binding signal (z-score),Glc(a1-4)Glc,-0.148
same,glycan array binding signal (z-score),[22],3.72
same,glycan array binding signal (z-score),[23],3.4
same,glycan array binding signal (z-score),[24],0.151
same,glycan array binding signal (z-score),[25],-0.412
same,glycan array binding signal (z-score),GlcNAc(b1-3)GalNAc,-0.366
